From PubChem BioAssay
This is a sample that favours compounds with a hit; in the whole collection about 2.9% have one here.
proKLK7 act: proKLK7 (human) activation, primary screen | P49862 | purified proKLK7, EDANS-DABCYL substrate fluorescence; 100% is mature enzyme control, 0% vehicle | activation, % at 7 µM | actives 0.9% (n = 370,000);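 active means activation above the mean of all tested compounds plus 3 SD, computed per campaign excluding outliers beyond control limits, cut at about 13% in these data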
PLCg1 inh: blocks human PLC-gamma1 enzyme activity; purified PLC-gamma1, fluorogenic substrate, fluorescence; inhibition, % at 12.2 µM; actives 0.84% (n = 370,000); AID 720700; in the data active means inhibition above about 9.5%
ADAM17 inh: ADAM17 inhibition, QFRET primary screen; P78536; recombinant ADAM17, EDANS/DABCYL FRET peptide cleavage; inhibition, % at 6.95 µM; actives 0.83% (n = 370,000);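 active means inhibition above the mean of compounds lying between control limits plus 3 SD, set per campaign, cut at about 8.5% in these data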;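 further: 0% = DMSO-only wells as the low control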
PLC-beta3 inh: blocks human PLC-beta3 enzyme activity | Q01970 | Purified PLC-beta3, fluorogenic substrate, fluorescence | inhibition, % at 12.2 µM | actives 0.18% (n = 370,000) | AID 720704; in the data active means inhibition above about 11%;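 further: 0% = median of compound wells on plate and 100% = full blocker control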
ADAM10 inh: inhibitors of human ADAM10; recombinant ADAM10, EDANS/DABCYL FRET peptide cleavage, 3 h; inhibition, % at 7 µM; actives 0.62% (n = 370,000); AID 720582;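 active means inhibition above a per-campaign cutoff equal to the mean of compounds falling between control-based bounds plus 3 SD, cut at about 20% in these data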;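 further: 0% = DMSO wells while the 100% control is not disclosed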
ADAM10 counter: inhibits human ADAM10 in ADAM17 exosite counter-screen; shares compounds with ADAM17 inh; recombinant ADAM10, EDANS/DABCYL FRET peptide cleavage, 3 h; inhibition, % at 6.95 µM; actives 47% (n = 2,900);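 active means mean inhibition over the triplicate runs exceeds the activity threshold set in the earlier primary screen, cut at about 20% in these data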;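 further: 0% = DMSO wells and 100% = marimastat wells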
ADAM17 confirm: confirmation of inhibitors of human ADAM17; actives 65% (n = 2,900); recombinant ADAM17, EDANS/DABCYL QFRET peptide cleavage; AID 743257; shares compounds with ADAM17 inh; inhibition, % at 6.95 µM;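 active means mean inhibition across replicates above the hit cutoff set in the primary screen, cut at about 8.5% in these data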;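 further: 0% = DMSO wells and 100% = marimastat wells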
* marks the source's active call; other numbers are inactive results; i = inactive; / = no result shown.

SMILES | proKLK7 act | PLCg1 inh | ADAM17 inh | PLC-beta3 inh | ADAM10 inh | ADAM10 counter | ADAM17 confirm
C=CCOC(=O)C(C#N)c1nc2ccccc2nc1N1CCN(c2ccccc2OC)CC1 (stereo unspecified) | -1 | -25 | -11 | -22 | -18 | / | /
O=C(c1cccc(COc2ccc(Cl)cc2Cl)c1)N1CCN(c2ccccn2)CC1 | 1 | 4 | 11* | -3 | 16 | 14 | 9.3*
O=C(Nc1cccc(S(=O)(=O)C(F)F)c1)c1ccc(S(=O)(=O)N2CCCC2)cc1 | 0 | 0 | -2 | 1 | 9 | / | /
O=C(N[C@@H](Cc1ccccc1)C(=O)OCc1ccccc1)c1nc[nH]c1C(=O)N1CCN(c2ccccc2)CC1 | 0 | -3 | 11* | -4 | 19 | 27* | 15*
COc1ccc(/C=N/Nc2nc(Nc3ccccc3)nc(N3CCCCC3)n2)cc1OC | -1 | -1 | 5 | 2 | 7 | / | /
Cc1ccc(C)c(C(=O)OCC(=O)Nc2cccc(S(=O)(=O)N3CCCCC3)c2)c1 | 0 | 3 | 12* | -5 | 8 | 32* | 19*
CCC(=O)Nc1c2c(nn1-c1ccc(OC)cc1)CSC2 | 0 | -2 | 0 | -5 | 9 | / | /
CCc1ccccc1NC(=O)CN1CCN(C(=O)CNC(=O)c2ccccc2F)CC1 | 0 | 0 | 0 | -4 | 0 | / | /
Cc1ccc(S(=O)(=O)NC(C)CCc2ccccc2)cc1 (stereo unspecified) | 0 | 4 | 9.5* | 3 | 8 | 2 | 6
CCOC(=O)[C@]12CCCCC/C=C\1N(Cc1ccc(OC)cc1)C(=O)[C@H]2CC(=O)NCC1CCCCC1 | 0 | 3 | 13* | 2 | 11 | 9 | 5
COc1ccc(-c2csc(NC(=O)CSc3nc(SC)ns3)n2)cc1 | 0 | 5 | 15* | 1 | 33* | 26* | 17*
Cc1c(Cl)c([N+](=O)[O-])nn1CC(=O)NC12CC3CC(CC(C3)C1)C2 | 1 | 8 | 11* | 8 | 16 | -5 | 2
CCC(C)NS(=O)(=O)c1ccc(S(=O)(=O)N(CC(=O)Nc2ccccc2)Cc2ccco2)cc1 (stereo unspecified) | 1 | 5 | 8.9* | 3 | 10 | 20* | 11*
COc1ccc(C(=O)NCCc2cccc(Cl)c2)cc1OC1CCN(C(C)=O)CC1 | 0 | 4 | -1 | -7 | -2 | / | /
CC(C)(C)c1ccc(OCCC(=O)OCC(=O)NC(=O)NC2CCCC2)cc1 | 0 | 5 | 17* | -3 | 19 | 28* | 13*
Cc1ccc(-c2nc3cc(N)ccc3o2)cc1Br | -10 | i | -23 | i | -55 | / | /
O=C(CN1CCN(Cc2ccccc2)CC1)Nc1cccc(S(=O)(=O)N2CCCCCC2)c1 | 0 | 3 | 8.9* | 4 | 14 | 22* | 11*
CC(Sc1nnc(-c2cccs2)n1Cc1ccccc1)C(=O)NCc1ccc2c(c1)OCO2 (stereo unspecified) | 0 | 1 | -2 | 2 | 2 | / | /
O=C(c1ccc(S(=O)(=O)c2cccc(Cl)c2)c([N+](=O)[O-])c1)N1CCN(Cc2ccccc2)CC1 | 1 | 2 | 10* | 3 | 10 | 25* | 17*
Cc1cc(SCC(=O)Nc2cccc(S(=O)(=O)NC3=NCCCCC3)c2)c(C)cc1Br | 0 | 3 | 11* | 3 | 15 | 28* | 18*
CCc1ccc(N(CC(=O)Nc2nc3ccc(C)cc3s2)S(=O)(=O)c2c(C)noc2C)cc1 | 0 | 0 | 9.7* | 0 | 16 | 46* | 26*
O=C(CSc1nccn1Cc1ccccc1)NC1CCCC1 | 0 | 1 | 1 | -2 | 5 | / | /
O=C(NCc1ccco1)c1ccc(S(=O)(=O)N2CCCc3ccccc32)cc1 | 2 | 6 | 10* | 7 | 15 | 11 | 3
Cc1ccc(C)c(OCCC(=O)Nc2cccc(S(=O)(=O)N3CCCCC3)c2)c1 | 1 | 2 | 9.3* | -2 | 18 | 40* | 21*
O=C(C1=C[C@H](c2csc3ccccc23)C[C@H](OCc2ccc(CO)cc2)O1)N1CCN(Cc2ccccc2)CC1 | 1 | -5 | 6 | -18 | 6 | / | /
Cc1cc(N2CCN(c3ccccc3)CC2)nc(N)n1 | 0 | 0 | 1 | 3 | 4 | / | /
COc1ccc(-c2nc(-c3ccccc3)nc(Cl)c2C#N)cc1 | -1 | 1 | 1 | -5 | -2 | / | /
